From PubChem BioAssay (NCI)
Compounds without any hit were thinned out: in the full panel of roughly 79,000, 15% have a hit. Values without a mark were called inactive. Active and inactive are the calls of the source. No stated cut-off is given here; in the data, active means growth inhibition above about 70%; inactive means the rest.

assay: NCI Yeast Anticancer Drug Screen. Data for the mlh1 rad18 strain (AID 175); conditions: S. cerevisiae mlh1 rad18 strain growth inhibition; at 50.0 µM; stronger effect = higher value
In short: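 Yeast w/ defined DNA-repair lesions; compound exposure; growth vs vehicle controls → % inhibition.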

| Structure (SMILES) | growth inhibition |
| --- | --- |
| O=C(CCC(=O)Nc1cc(Cl)ccc1Cl)CC(=O)c1ccc([N+](=O)[O-])cc1 | 40.4% |
| NC1C2CC3CC1CC(C2)O3 (stereo not given) | -14.3% |
| O=C(O)C(Br)C(Br)C(=O)Nc1cccc2ccccc12 (stereo not given) | 98.8% (active) |
| CC(C)[C@@]12O[C@@H]1CC13OC1[C@@H](O)CC[C@@]32O (stereo not given in full) | -20.8% |
| O=C1C=C(C2CCCCC2)C(=O)c2ccccc21 | 10.3% |
| Cc1ccc(N=C(NN(C)C)C(c2ccccc2)c2ccccc2)cc1 | -14.2% |
| CC(CS(C)(=O)=O)S(=O)(=O)O (stereo not given) | -5.85% |
| Cc1ccc(N=NN(C)C)cc1 | 33% |
| COc1cc(NC(=O)CCN2CCOCC2)c2ncccc2c1 | 43% |
| FC(F)(F)c1cccc(C2SCc3nc4ccccc4n32)c1 (stereo not given) | 21.7% |
| O=c1c(Cl)c(Cl)cnn1-c1ccc([N+](=O)[O-])cc1[N+](=O)[O-] | 5.75% |
| CN(C)/C(=N\N=C(/c1ccc(Cl)cc1)N(C)C)c1ccc(Cl)cc1 | -19.1% |
| Cc1c(C)c(C)c(CN2CC(=O)c3ccccc3C2=O)c(C)c1C | 15.5% |
| C[n+]1nc([O-])oc1-c1ccccc1 | 6.3% |
| Cc1[nH]c2ccccc2c1-c1cc(-c2cc(-c3c(C)[nH]c4ccccc34)nc(N)n2)nc(N)n1 | -1.95% |
| COc1cccc(/C=C2\C(=O)N(C(=O)Cc3ccccc3)N=C2C)c1 | -24.1% |
| OCCOc1ccc(OCCO)cc1 | -8.45% |
| CCCCNC(C)=O | -1.7% |
| OC(Cc1cccnc1)(c1ccccc1)c1ccccc1 | -0.4% |
| COC(=O)C1(CCSc2ccccc2)CCCC1=O (stereo not given) | 6.65% |

| Structure (SMILES) | growth inhibition |
| --- | --- |
| CCCCN(CCCC)C(=N)c1cccc(OC)c1 | -17.9% |
| O=[N+]([O-])c1ccc(N/N=C2\C=C(c3ccccc3)C(c3ccccc3)C2)c([N+](=O)[O-])c1 (stereo not given) | -14.2% |
| S=C(Nc1ccccc1)N1N=C2c3ccccc3CC[C@H]2[C@@H]1c1ccccc1 | -58.5% |
| CCCCCCCCCCCCCCCCNc1nc(=O)n(C2CC(O)C(COP(=O)(O)OC3CC(n4cc(F)c(=O)[nH]c4=O)OC3CO)O2)cc1F (stereo not given) | -31.6% |
| COc1cc2c(SCCN(C)C)nc3ccccc3c2c2ccccc12 | 89.1% (active) |
| C=C(C)CBr | -3.5% |
| O=C1Cn2c(cc(=O)c3ccccc32)O1 | 14.8% |
| CC1=CC(=O)C(c2ccccc2)CC1 (stereo not given) | -5.3% |
| CC(C#N)(CCl)OS(=O)(=O)CCCl (stereo not given) | 25.4% |
| Cc1ccc(NC(=O)CCC(=O)C2Cc3ccccc3C2=O)cc1C (stereo not given) | 3.85% |
| CCOC(=O)c1ccc(NC(=O)Oc2ccc(SC)cc2)cc1 | 6.9% |
| O=[N+]([O-])Cc1ccc(Cl)cc1 | 15.6% |
| CCOc1ccc2nc(NC(=O)C(=O)C(C(=O)c3ccccc3F)C3OC(=O)c4ccccc43)sc2c1 (stereo not given) | 7% |
| Nc1cccc2nsnc12 | -15.7% |
| CCOC(=O)C[N+]1(C)CCC(O)CC1 (stereo not given) | 7.55% |
| C/C=C\C(=O)OCC(C)COC(=O)/C=C/C (stereo not given) | 6.65% |
| O=c1c2ccccc2c2ccccc2n1C(c1ccccc1)c1ccccc1 | -2% |
| CC(C)C(=O)Nc1ccc([N+](=O)[O-])cc1 | -17.3% |
| Oc1c2cccc1Cc1cccc3c1OCCOCCOCCOCCOc1c(cccc1Cc1cccc(c1O)C3)C2 | -6.05% |
| CCN(CC)Cc1ncccc1O | 16.1% |
